From PubChem
Pf growth 96h: P. falciparum growth inhibition at 96 hours; AID 504834; Potency, µM (doses to about 28.7 µM), most hits filed as inhibitors; P. falciparum luciferase reporter growth, 96 h; 6.9% of 320,000 active
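P. falciparum expressing integrated firefly luciferase grown in erythrocytes (2% hematocrit, 0.05% parasitemia final) with compounds for 96 hours at 37 C, 5% CO2. Growth inhibition read as loss of luminescence after adding luciferase detection reagent.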
Pf growth 48h: P. falciparum growth inhibition at 48 hours (one generation). P. falciparum luciferase growth in erythrocytes, 48 h. Potency, µM (highest dose often 28.7 µM), hits mostly inhibitors. 5.9% of 310,000 active
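Growth was read as firefly luciferase luminescence after a 48 h, 37 C, 5% CO2 exposure of compounds to reporter-bearing P. falciparum cultures (0.1% parasitemia, 2% hematocrit final) in Albumax-supplemented RPMI 1640.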
HCMV antiviral: human cytomegalovirus inhibition. HFF cells, HCMV-luciferase reporter, 72 h; active compounds read low. activity change, negative = inhibition, % at 57.5 µM. 4.5% of 410,000 active. AID 1259415; in the data active means activity change below about -60%; inconclusive means no clear call, values can overlap the other calls; inactive means above about -39%
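After 16 h attachment at 37C, HFF cells received test compound and HCMV-luciferase (1 PFU/cell); reporter luminescence read 72 h later, data normalized against buffer-only and known inhibitor Salinomycin.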
HCV inhibitor: inhibitors of hepatitis C virus infection; Huh7.5.1 HCVcc-Cre infection, luciferase reporter, 44 h; Potency, µM (titrated, usually from 41.8 µM), actives largely listed as inhibitors; AID 651820; 3.4% of 340,000 active
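1,000 cells/well; 4 h culture; + compound; + HCVcc-Cre (~0.5 moi); 44 h; luciferase substrate, RT 15 min; read 15 sec.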
Numbers stand for hits; . = inactive; ? = inconclusive; / = not tested or not shown; [ ] = dose if it differs, or a comment. An excerpt weighted towards active compounds, which were near 13% of everything screened. Unless noted, the call rests on the fitted dose curve; in most records, active means well fitted inhibition curve with a large enough effect; inconclusive means small, poorly fitted or top-dose-only effect, or another doubt; inactive means no such curve, though single readings can be large or run the other way.

SMILES	Pf growth 96h	Pf growth 48h	HCMV antiviral	HCV inhibitor
Cc1ccc(C(=O)NC2CC3CCCC(C2)N3Cc2ccccc2)cc1 (centres undefined)	?	?	.	.
COc1cc(Cl)c(C)cc1NC(=O)Cc1cccs1	.	.	.	3.55µM
CCCOc1ccc(/C=C2\SC(N)=NC2=O)cc1OC	.	.	.	.
CCC(c1nnnn1Cc1ccccc1)N1CCC(n2c(=O)[nH]c3ccccc32)CC1 (centres undefined)	/	/	-60.6	/
CN(Cc1ccccc1)C(=O)Cn1nnc(-c2ccccc2)c1COc1ccc2ccccc2c1	/	/	.	/
CC(C)COc1ccc(C(=O)N/C(=C\c2cccc([N+](=O)[O-])c2)C(=O)OC(C)C)cc1	.	0.15µM	.	.
O=C(OCc1nc2ccccc2s1)c1cccs1	.	.	-62	.
CCCC(=O)N(Cc1cccnc1)c1nc2c(OC)ccc(Cl)c2s1	12µM	?	.	?
CCCN1C2CCCC1CC(NC(=O)Nc1cccc(C(C)=O)c1)C2 (centres undefined)	?	?	.	2.8µM
CC1CCN(c2ccc3c(c2)S(=O)(=O)c2cccc(C(=O)NC[C@@H]4CCCO4)c2C3=O)CC1	/	/	-94	?
Cc1ccc(CN(C(=O)COc2ccc(C(C)(C)C)cc2)C2CCS(=O)(=O)C2)o1 (centres undefined)	/	/	.	/
Cn1c2ccccc2c(=O)c2cc(C#Cc3ccccn3)ccc21	?	.	.	.
COc1ccc(N=C2SC(C(=O)N3CCN(c4ccc([N+](=O)[O-])cc4)CC3)CC(=O)N2C)cc1 (centres undefined)	.	15µM	.	?
CCN1CCCC1CNC(=O)CCNC(=O)c1cc(OC)c(OC)c(OC)c1 (centres undefined)	2.6µM	.	.	.
COc1cccc(CNC(=O)CN2N=C(c3ccc(C)cc3)CCC2=O)c1	/	/	.	/
CN1CCN(c2nc(-c3ccc(Cl)c(Cl)c3)nc3ccccc23)CC1	?	.	/	/
CC1=Nc2cc(C(=O)NCCc3ccccc3)ccc2Sc2c(C)ccc(C)c21	/	/	-103	/
Cc1oc(-c2cccc(Cl)c2)nc1CS(=O)(=O)CC(=O)NCc1ccccc1Cl	/	/	.	/
CN1CCc2c(OCC(=O)N3N=C(c4cccs4)CC3c3ccc(F)cc3)cccc2C1=O (centres undefined)	?	?	-88.6	.
CN1CCN(c2nc(-c3ccccc3)cc(C(F)(F)F)n2)CC1	?	.	.	?
COC(=O)c1ccccc1NC(=O)C1CC=CCC1C(=O)O (centres undefined)	.	.	-60	.
C=CCNC(=S)NNC(=O)c1cc(O)ccc1O	4.65µM	.	.	.
COc1cccc(N2CCN(C(=O)C3CCN(S(=O)(=O)c4cn(C)cn4)CC3)CC2)c1	/	/	.	/
CSc1nc(N2CCN(C)CC2)c2ccccc2n1	15µM	.	.	.
c1ccc(COc2ccccc2CNC2CCCC2)cc1	5.2µM	?	.	?
SMILES	Pf growth 96h	Pf growth 48h	HCMV antiviral	HCV inhibitor
CCOC(=O)c1cnn(Cc2ccccc2)c1N	.	.	.	.
CN(C)N=Nc1nc2c([nH]1)c(=O)n(C)c(=O)n2C	.	.	.	.
CC1(C)CC(=O)C=C(c2ccc(Oc3ccccc3)cc2)C1=O	/	/	.	/
CCCc1nc(C(C)(C)O)c(C(=O)OCc2oc(=O)oc2C)n1Cc1ccc(-c2ccccc2-c2nn[nH]n2)cc1	?	.	/	/
O=C(CCSc1nc(-c2ccco2)cc(C(F)(F)F)n1)Nc1cccc(O)c1	/	/	.	/
CC(=O)OC1CCC2(C)C3CCC4(C)C(C(C)=O)CCC4C3CC3OC32C1 (centres undefined)	/	/	-61	.
CCOC(=O)c1ccc(NC(=S)NCCc2ccccc2)cc1	13µM	?	.	.
COC(=O)NC(=C(Cl)Cl)S(=O)(=O)c1ccccc1	?	?	.	11µM
Cc1ccc(C2c3[nH]c4ccccc4c3CCN2C(=O)CCC2CCCC2)cc1 (centres undefined)	/	/	-93.1	/
CN1CCN(S(=O)(=O)c2cccc(C(=O)N(C)Cc3cccs3)c2)CC1	?	.	.	.
COc1ccc(OC)c2sc(N(CCCN(C)C)C(=O)c3ccc(S(=O)(=O)N4CCc5ccccc5C4)cc3)nc12	?	?	/	4µM
CN(C)C(=O)Oc1ccc(Br)c2ccccc12	?	.[5.75 µM]	.	.
COc1cccc(C(=O)NC2CC3CCCC(C2)N3CC(=O)Nc2ccccc2C(F)(F)F)c1 (centres undefined)	.	?	?	6.31µM
CN1CCCC1CCNS(=O)(=O)c1ccc(Br)cc1 (centres undefined)	?	?	.	10µM
Cc1nc(C(=O)N2CCc3c([nH]c4ccccc34)C2c2cc(F)ccc2F)cs1 (centres undefined)	.	10.4µM	.	.
Cc1cc2nc(C)n(CCCN)c2cc1C	.	?	.	.
O=C(CCn1c(=O)c2ccccc2n(CC(=O)Nc2cccc(F)c2)c1=O)NCCc1ccccc1	/	/	.	/
C=CCn1c(=O)c(C(=O)NCCc2ccccc2)c(O)c2ccccc21	.	?	?	?
COC(=O)C1=C(c2c(C)noc2C)C[C@@H]2CC[C@H]1N2C(=O)NCCOc1ccccc1Cl	.	?	.	.
Cc1ccc2oc3c(c(=O)c2c1)C(c1cccc(O)c1)N(CCCN1CCOCC1)C3=O (centres undefined)	/	/	.	/
Cc1cccc(Cl)c1NC(=O)NCCCN1CCOCC1	/	/	.	/
CCCS(=O)(=O)c1nc(S(=O)(=O)c2ccc(C)cc2)c(N2CCCC2)s1	/	12µM	.	.
Cc1cc(N/C=C\c2nnnn2-c2ccccc2)no1	.	.	.	.
CC1(C)Cc2ccccc2C(NNC(=O)c2ccncc2)=N1	.	.	.	.
COc1cccc(CNCCO)c1OCc1ccccc1	.	.	?	.
SMILES	Pf growth 96h	Pf growth 48h	HCMV antiviral	HCV inhibitor
S=C(NCCCc1ccccc1)Nc1ccccc1Cl	.	.	-60	.
COc1ccc(C)cc1NCc1nnc2n1CCCCC2	/	/	.	/
COc1ccccc1-n1cc(C(=O)c2cc(Cl)ccc2O)cc(C#N)c1=O	?	?	.	.
COc1ccc(CCNC(=O)c2c(C)oc3ncn(CC(C)C)c(=O)c23)cc1OC	/	/	.	/
Cc1cc(C)c2cc(CN(CCCN(C)C)C(=S)NCc3ccccc3)c(=O)[nH]c2c1	?	?	.	10µM
CCCN(CC(=O)Nc1ccccc1C)C(=O)c1cccc(S(=O)(=O)N2CCN(c3ccccc3)CC2)c1	?	?	.	.
COc1cc2nc(SCC(=O)Nc3cccc(C)c3)n3nc(CCn4c(C)nc5ccccc54)nc3c2cc1OC	/	/	.	/
CC(C)CNC(=O)C1(C)CCCN1Cc1ccc(S(C)(=O)=O)cc1 (centres undefined)	/	/	-102	/
COc1ccc(C(=O)OCc2cc(C)ccc2C)cc1S(=O)(=O)N1CCCC1	10µM	7.4µM	.	?
O=C(OCc1ccc(Br)cc1)c1ccncc1	.	.	.	.
Cn1c(=O)c2c(nc(Br)n2C/C=N/NC(N)=S)n(C)c1=O	?	?	-84.0	.
c1ccc(COc2ccccc2CNC23CC4CC(CC(C4)C2)C3)cc1	?	?	-97	?
Cc1ccc(CN2C3CCCC2CC(NC(=O)Nc2cccc(F)c2)C3)cc1 (centres undefined)	.	1.9µM	?	.
O=C1C2CCCN2C(c2ccncc2)N1c1ccc(Cl)c(Cl)c1 (centres undefined)	0.828µM	13.1µM	.	.
S=C(NCCc1ccccc1)Nc1ccc(Br)cn1	8.3µM	.	-102	.
CC(=O)N1CCN(c2nc(-c3cccs3)nc3ccccc23)CC1	.	?	.	11µM
Cc1cc(C)cc(-c2nc(-c3ccncc3)no2)c1	?	/	.	.
